The full list was thinned out, with hits kept by preference.
Tg IFNy HTS: T. gondii growth inhibition with IFN-gamma, primary screen, cell-based. Toxoplasma gondii growth in IFN-gamma-treated host cells; hits give low values. activity change, negative = inhibition, % (no concentration beside the values). actives 3.8% (n = 69,000). AID 1259416, 2018; in the data active = activity change below about -70%, passing the limit was not always enough;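 note: host cells are HeLa cells infected with Toxoplasma gondii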
An asterisk follows results filed as active; ! = a repeat was not active.

SMILES | Tg IFNy HTS
CCc1csc(CNC(=O)C2CC(=O)N(c3cccc(O)c3)C2)n1 (configuration not stated) | 43.6
Cn1ccnc1SCCn1ccnc1-c1ccc2ccccc2n1 | 87.9
Cc1ccc2nc(COCC(=O)Nc3cc(Cl)c4oc(C)cc4c3)[nH]c2c1 | -3.7
NC(=O)C1(N2CCCCC2)CCN(c2ncc(S(=O)(=O)c3ccccc3)c(N)n2)CC1 | 68.8
Cc1nc(-n2cnnc2)ccc1-c1ccc2c(c1)OCO2 | -96.6*
Cn1cnc2ccc(NC(=O)CC3CCN(S(=O)(=O)c4cccc(F)c4)CC3)cc21 | -39.9
Cc1cc(C(=O)N2CCc3ncc(CN(C)C)n3CC2)no1 | 5.0
O=c1c2ccccc2oc2cc(O)ccc12 | 49.4
Cc1cc(C(=O)N2CCc3c(COCC(C)C)cncc3C2)no1 | -0.3
Cc1cc(C)n(Cc2nc(-c3ccc(NC(=O)c4cccc(N(C)C)c4)cc3)oc2C)n1 | -56.0
O=C([C@H]1CCCO1)N1CCOC2(CCCN(c3ccccc3)C2)C1 (some centres not stated) | -1.2
COc1cccc(-n2c(=O)c(C(=O)NCc3ccccc3F)c(O)c3cccnc32)c1 | 99.9
CCc1nnc(SCC(=O)Nc2ccc(N3CCN(S(C)(=O)=O)CC3)cc2)o1 | -11.1
CC(=O)N1CCc2cc(NC(=O)C3=NN(C4CCS(=O)(=O)C4)C(=O)CC3)ccc21 (configuration not stated) | -1.6
CSc1ncc(C(=O)Nc2ccc(Oc3ccc4c(c3)OCO4)cc2)cn1 | -102.9*
C[C@H](CO)N1C[C@H](C)[C@H](CN(C)Cc2ccc(Cl)c(Cl)c2)Oc2c(NS(=O)(=O)c3ccc(F)cc3)cccc2C1=O | -85.1*
Cc1c(Cc2c(Cl)cccc2Cl)c(=O)oc2cc(O)ccc12 | -70.8*
O=C(Nc1ccc(Cl)cc1)c1c(C(F)(F)F)ccnc1Sc1ccccc1 | -34.8
Cc1cc(C(=O)N[C@@H]2C[C@H]3C(=O)N(C)CC(=O)N3C2)n[nH]1 | -11.1
Cc1n[nH]c(C)c1C(=O)N1CCC(c2n[nH]c(=O)n2-c2ccccc2)CC1 | -51.0
CC1CCCCN1C(=O)c1ccn(-c2ccc3ccccn23)n1 (configuration not stated) | -20.0
O=C(c1ccc(Br)cc1)N1CCc2c([nH]c3ccccc23)C1c1ccc(F)cc1 (configuration not stated) | -94.1*
CCCC(=O)N1CCc2c([nH]c3ccccc23)C1c1ccc(Cl)cc1 (configuration not stated) | -104.4*
CCOc1ccccc1C(=O)Nc1ccc(-c2nc(Cn3cc(C)cn3)c(C)o2)cc1 | -45.3
CC(=O)N1CCC(c2nnc3ccc(C(=O)N4CCCC4)cn23)C1 (configuration not stated) | -3.5
SMILES | Tg IFNy HTS
O=C(Nc1ccc(NS(=O)(=O)c2ccc(Oc3ccccc3)cc2)cc1)c1ccccc1 | 3.9
COc1cccc(NC(=O)N2C[C@H]3C[C@H](C(=O)NCC4CC4)[C@@H](C2)O3)c1 | 6.2
COc1cc(CNc2nc(-c3nnc(-c4ccc(C)cc4)o3)nc3ccccc23)cc(OC)c1OC | -45.7
Cc1ncc(-c2c(-c3ccccc3)ncn2CCCCN2CCCC2)[nH]1 | -5.6
CCOc1cccc(C2c3[nH]c4ccccc4c3CCN2C(=O)c2cccc(Cl)c2)c1 (configuration not stated) | -122.5*
COC(=O)c1c(NCc2cccc(OC)c2)c2cccc(Cl)c2[nH]c1=O | -47.5
c1ccc(CCNc2nc(-c3nnc(-c4ccccc4)o3)nc3ccccc23)cc1 | -64.2
CN(C)Cc1ccc(S(=O)(=O)n2ccc(/C=C/C(=O)NO)c2)cc1 | -80.6*
CC(=O)N1CC(=O)N(c2ccccc2)CC12CCN(CC1CCOCC1)C2 (configuration not stated) | -85.9*
Cc1noc(C)c1C1CCCN1Cc1cn(C(C)C)c2ccccc12 (configuration not stated) | 2.2
FC(F)(F)c1cccc(CN(Cc2ccccn2)CC2CCCO2)c1 (configuration not stated) | -9.9
CC(C)CN(C[C@@H](O)[C@H](Cc1ccccc1)NC(=O)O[C@H]1CCOC1)S(=O)(=O)c1ccc(N)cc1 | -2.1
O=C(O)CS(=O)(=O)/C=C/c1ccccc1 | -3.9
CCc1ccc(Nc2nc(C(=O)NCCOC)nc3ccccc23)cc1 | -54.0
CCc1ccc(Nc2nc(C(=O)NC3CCCC3)nc3ccccc23)cc1 | -63.4
Cc1ccccc1SC1CCN(C(=O)c2ncc[nH]2)CC1 | -24.8
CCCN1C(=O)CCc2cc(NC(=O)c3ccsc3)ccc21 | -47.2
CO[C@H]1CN(C)C(=O)c2cc(NS(=O)(=O)c3cccc(Cl)c3)ccc2OC[C@@H](C)NC[C@@H]1C | 43.6
Cn1ccnc1-c1ccc(N2CCC(C(N)=O)(N3CCCCC3)CC2)nn1 | 176.8
Cc1nc(-c2ccc(F)cc2)sc1-c1ccc(SCCN2CCCCCC2)nn1 | -49.1
Cc1ccc(-c2cnc3ccccc3n2)cc1NC(=O)c1ccc(Br)o1 | 324.8
O=C(COc1ccccc1)N1CCC2(CC1)Nc1cccnc1NC2=NCc1ccccc1 | 18.7
CCCc1c(C(=O)Nc2ccc3ccccc3n2)cnn1-c1ccccc1 | -37.3
CCOc1ccc2nc(SCC)[nH]c2c1 | 54.4
Cc1cc(C(=O)NOCCO)c(Nc2ccc(I)cc2F)n(C)c1=O | 5.7
SMILES | Tg IFNy HTS
O=C(NCCCn1ccnc1)c1cc(N2CC[C@@H]3CCCC[C@H]3C2)ccn1 | -24.0
O=c1oc2ccccc2n1C1CCCN(CC2=Cc3ccccc3OC2)C1 (configuration not stated) | 1.5
COc1ccc([C@@H]2CC(=O)c3c(O)cc(O)cc3O2)cc1O | -76.9*!
CC(C)n1c2ccccc2c2c1cc(C(=O)N1CCN(C)CC1)n2C(=O)N(C)C | 13.6
CCc1nc(-c2c(-c3ccccc3)ncn2Cc2n[nH]c3c2CCC3)c(C)[nH]1 | -22.8
Cc1ccc(CN2CCC3(CC2)COCCN(c2ncccn2)C3)s1 | -2.3
Cc1noc(C)c1CN1CCOc2c(O)cc(-c3cccc(Cl)c3)cc2C1 | -73.5*
CN1CCc2ccccc2Cc2[nH]c3ccccc3c2CC1 | 7.3
C[C@@H]1CC[C@H]2[C@@H](C)C(O)O[C@@H]3O[C@]4(C)CC[C@@H]1[C@]32OO4 (some centres not stated) | -81.5*
CO[C@@H]1CN(C)C(=O)c2cc(NC(=O)Nc3c(C)noc3C)ccc2OC[C@@H](C)NC[C@H]1C | 52.2
CCC1CN(Cc2ccnn2-c2ccccc2)CCN1C(C)C (configuration not stated) | 0.3
Cn1cc(CN2CCC(CNC(=O)NCc3ccccc3)C2)cn1 (configuration not stated) | -9.2
CCC(=O)N1[C@H](CO)[C@@H]2c3ccccc3N(C(=O)Nc3ccc(Cl)cc3)C[C@@H]21 | 20.5
CC(C)CCCC1CN(C(=O)c2ccc3[nH]c(=O)c(=O)[nH]c3c2)CCO1 (configuration not stated) | 4.9
O=C(NCc1cccnc1)c1ccccc1C(=O)Nc1sc2ccccc2c1Cl | -94.1*
Cc1nc(-c2ccc(F)cc2)sc1CCNC(=O)c1ccc(Br)cc1 | -81.0*
COc1ccc(-c2nc(NCCc3ccc(Cl)cc3)c3ccccc3n2)cc1 | -63.8
Cc1nc(-c2cccnc2)nc(N2CCCN(c3ccc(C(F)(F)F)cn3)CC2)c1Cl | -97.9*
C[C@@H]1CN([C@H](C)CO)C(=O)c2cc(N(C)C)ccc2O[C@H]1CN(C)Cc1ccc(Oc2ccccc2)cc1 | 60.3

From PubChem
